Data published in PubChem BioAssay (NCI).
The panel holds about 83,000 compounds, 20% with a hit somewhere; the sample as a whole holds those more often.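 Negative percent growth values reflect cell death: -40 means 40% of the cells present at the start died, and -100 means all died.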 Values without a mark were called inactive. Calls of active or inactive are those of the source. Rule for the calls: active = growth percent below 10; inactive = the rest.

Assays:
Assay in all cases: NCI-60 one-dose screen, 48 h (100 = growth as untreated, 0 = no growth, -100 = all killed)
Settings in all cases: 10 µM unless noted
SK-MEL-2 melanoma = tested on: SK-MEL-2 melanoma
EKVX NSCLC = tested on: EKVX NSCLC
SN12C renal = tested on: SN12C renal
UO-31 renal = tested on: UO-31 renal
TK-10 renal = tested on: TK-10 renal
ACHN renal = tested on: ACHN renal
CAKI-1 renal = tested on: CAKI-1 renal
A498 renal = tested on: A498 renal
CCRF-CEM leukemia = tested on: CCRF-CEM leukemia
MOLT-4 leukemia = tested on: MOLT-4 leukemia
RPMI-8226 leukemia = tested on: RPMI-8226 leukemia
OVCAR-8 ovarian = tested on: OVCAR-8 ovarian
OVCAR-5 ovarian = tested on: OVCAR-5 ovarian
OVCAR-4 ovarian = tested on: OVCAR-4 ovarian
SK-OV-3 ovarian = tested on: SK-OV-3 ovarian
IGROV1 ovarian = tested on: IGROV1 ovarian
OVCAR-3 ovarian = tested on: OVCAR-3 ovarian
HS 578T breast = tested on: HS 578T breast
NCI/ADR-RES ovarian = tested on: NCI/ADR-RES ovarian
SR leukemia = tested on: SR leukemia

SMILES | growth (SK-MEL-2 melanoma) | growth (EKVX NSCLC) | growth (SN12C renal) | growth (UO-31 renal) | growth (TK-10 renal) | growth (ACHN renal) | growth (CAKI-1 renal) | growth (A498 renal) | growth (CCRF-CEM leukemia) | growth (MOLT-4 leukemia) | growth (RPMI-8226 leukemia) | growth (OVCAR-8 ovarian) | growth (OVCAR-5 ovarian) | growth (OVCAR-4 ovarian) | growth (SK-OV-3 ovarian) | growth (IGROV1 ovarian) | growth (OVCAR-3 ovarian) | growth (HS 578T breast) | growth (NCI/ADR-RES ovarian) | growth (SR leukemia)
NS(=O)(=O)c1ccc(Nc2nc(N/N=C/c3ccc(Cl)cc3)nc(Nc3ccccc3)n2)cc1 | 81.7% | 76.6% | 81.6% | 82.1% | 103% | 90.1% | 62.1% | 76.3% | 19.4% | 1.53% (active) | 54.7% | 67.9% | 83.4% | 83.6% | 104% | 66.8% | 70.4% | 64.7% | 97.5% | 
C=CC(=O)N1CCC=C(c2cc3c(N[C@H](C)c4ccccc4)ncnc3[nH]2)C1 | 89.7% | 28.1% | 29.3% | 20.5% | -5.86% (active) | 6.81% (active) | 14.4% | -27.8% (active) |  | 93.4% | 41.8% | 66.4% | 49.8% | 45.4% | -6.72% (active) | 14.5% | 56.2% | 69% | 73.7% | 32.9%
CCCCCc1ccc(S(=O)(=O)Nc2cccc(-c3csc(NC(=O)CCCCCN4CCN(C)CC4)n3)c2)cc1 | 98.3% | 71% | 79.8% | 75.9% | 107% | 86.4% | 79.5% | 78.7% |  | 3.35% (active) | -22.5% (active) | 81.9% | 88.8% | 71.4% | 97.9% | 69.6% | 37.1% | 72.2% | 89.8% | -31.4% (active)
COc1cc(-c2nn(C(C)(C)C)cc2-c2ccnc(NCCCNS(=O)(=O)c3ccc(F)cc3)n2)ccc1Cl | 86.9% | 39% | 52.5% | 42.3% | 68.8% | 83.6% | 25% | 51.9% |  | 49.5% | 75.1% | 89.2% | 82.3% | 54.2% | 104% | 61.6% | 90.7% | 81% | 79.9% | 48.8%
COc1ccc(/C(N)=N/C(N)=N/c2nc3ccccc3s2)cc1 | 66.7% | 61% | 79% | 57.4% | 117% | 80.8% | 40% | 64.9% |  | 74.6% | 43.6% | 97.3% | 103% | 76.5% | 99.6% | 49.8% | 96% | 81.3% | 35% | 13.4%
Cc1cc(-c2ccc(Cl)cc2)n(Cc2nnc(SCC(=O)Nc3ccc(S(N)(=O)=O)cc3)n2C2CCCCC2)n1 | 106% | 103% | 105% | 82.3% | 106% | 104% | 99.4% | 111% | 114% | 141% | 102% | 99.2% | 107% | 109% | 106% | 104% |  | 100% | 106% | 
CC(=O)N1N=C(c2cccc(-n3cccc3)c2)CC1c1cccc(F)c1 (stereo not given) | 103% | 95.7% | 97.1% | 75.4% | 123% | 101% | 86.5% | 101% | 94.4% | 90.3% | 93.7% | 98.2% | 95.8% | 101% | 97.3% | 96.9% |  | 91% | 95.9% | 
N#Cc1cnc2ccc(-c3cnc4[nH]ncc4c3)cc2c1N1CCc2cc(F)c(Cl)cc21 | -5.98% (active) | -1.26% (active) | 9.07% (active) | -8.85% (active) | 13.1% | 12.5% | 15.1% | -53.7% (active) |  | 4.01% (active) | -1.79% (active) | 19.2% | 19.5% | 15.3% | 4.24% (active) | -31% (active) | -5.18% (active) | -42% (active) | 8.51% (active) | 8.41% (active)
C#CCOC(=O)[C@@H]1CCCN1CC#C | 98.2% | 86.3% | 92.6% | 66.1% | 96.2% | 85.7% | 76.3% | 93.5% | 81.9% | 61.5% | 71% | 90.4% | 103% | 91.9% | 97.6% | 67.3% | 87.3% | 74.8% | 85.7% | 
Cc1ccc(-c2nnc(SCc3ccc(O)c4ncccc34)o2)cc1 | 34.8% | 22.1% | 34.5% | -12.8% (active) | 24.3% | 10.3% | 24.8% | 36.5% |  | 10.8% | 12.8% | 12.2% | 58.2% | 15.8% | 14.1% | 13.7% | 28.4% | 15.5% | 10.7% | 32.8%
COc1cc2nc(Cl)nc(Nc3cccc(C4=Nc5c(N)nc(N)nc5NC(c5ccc(F)cc5)C4)c3)c2cc1OC (stereo not given) | 86% | 89.6% | 81.9% | 91.8% | 112% | 97.3% | 88.8% | 77.9% | 5.4% (active) |  | -3.6% (active) | 51.6% | 107% | 96.6% | 117% | 80.8% | 61% | 86.1% | 80% | 
Nc1nc(Nc2ccccc2SSc2ccccc2Nc2nc(N)nc(-c3ccc4ccccc4c3)n2)nc(-c2ccc3ccccc3c2)n1 | 99.4% | 44.7% | 70% | -19.1% (active) | 117% | 69.5% | 35% | 94% |  | 62.5% | 84.3% | 84.4% | 99.3% | 83.9% | 112% | 47.6% | 106% | 86.2% | 19.5% | -25.5% (active)
Cc1ccc(-c2nn(-c3ccccc3)cc2/C=C/C(=O)c2ccc(NC(=O)CCCCCCC(=O)NO)cc2)cc1 | 88.2% | 85.8% | 73.5% | 52.2% | 70.2% | 87.9% | 58.1% | 58.2% | 38.8% | 38.5% | 70.5% | 62.5% | 79.2% | 79.8% | 70.7% | 69.1% | 75.9% | 47.1% | 70.4% | 
Cc1ccc(NC(=O)CNc2cc(C(N)=O)cc(F)c2C)c(Cl)c1 | 101% | 47.5% | 77.1% | 50.4% | 102% | 88.9% | 62.6% | 39% |  | 90.5% | 90.6% | 99.9% | 87.9% | 75.2% | 104% | 70.6% | 111% | 92.8% | 105% | 95.2%
Clc1nc2ccccc2nc1-c1nnc(C2CCCCC2)o1 | 102% | 98.8% | 101% | 92.7% | 105% | 99.2% | 89.5% | 89.3% | 84.9% | 109% | 95.4% | 101% | 107% | 98% | 102% | 101% |  | 92.8% | 107% | 
Cc1nc2ncc(-c3ccc4ncnc(NCc5ccccc5)c4c3)cc2[nH]1 | 74% | 25.3% | 32.3% | 45.4% | 22.6% | 64.9% | 19.3% | -18.2% (active) |  | 45.2% | 75.5% | 76.9% | 42.6% | 48% | 52.5% | 16.8% | 39.2% | 29.2% | 104% | 78.3%
